# Data taken from paper PMC7862700, “An all-to-all approach to the identification of sequence-specific readers for epigenetic DNA modifications on cytosine”.
# Experiments:
# Experiment in all cases: DAPPL (digital affinity profiling via proximity ligation, sequencing); 10 mM Tris-HCl pH 7.5, 50 mM NaCl, 1 mM DTT, 4% glycerol, room temperature, 30 min; GST-TFs on glutathione beads, 16-mer random dsDNA library, 0.1% formaldehyde crosslink after washing; high values mean tight binding
# FEV = target: T1, FEV (Homo sapiens, UniProt Q99581 1-238); conditions: protein: recombinant; tags: N-terminal GST; dsDNA, one strand shown
# T1 sequence: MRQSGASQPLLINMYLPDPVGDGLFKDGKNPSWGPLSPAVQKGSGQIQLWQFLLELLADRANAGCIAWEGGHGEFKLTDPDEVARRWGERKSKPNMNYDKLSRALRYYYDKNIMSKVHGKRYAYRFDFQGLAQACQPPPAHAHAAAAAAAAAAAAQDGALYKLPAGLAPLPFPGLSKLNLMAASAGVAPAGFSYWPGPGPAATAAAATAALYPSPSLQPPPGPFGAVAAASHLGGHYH
# Summary of the method: (§1)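 A tag-only sample was pooled with DNA-barcoded human transcription factors that had been expressed in yeast as GST fusions and captured on glutathione beads. The pools were incubated for 30 min at room temperature with 200 nmole of a random double-stranded 16-mer DNA library in Tris/NaCl/DTT/glycerol buffer, then washed, crosslinked with 0.1% formaldehyde, proximity-ligated (BsaI/T4 ligase, 1 h, 37 °C), PCR-amplified and sequenced on an Illumina NextSeq500. Binding signal is each hexamer's read frequency for a factor divided by its frequency for the tag-only sample.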
# ETV5 = ETV5 (Homo sapiens, UniProt P41161 1-510); conditions: protein: recombinant; tags: N-terminal GST; dsDNA, one strand shown
# Summary of the method: as §1
# HSF1 = HSF1 (Homo sapiens, UniProt Q00613 1-529); conditions: protein: recombinant; tags: N-terminal GST; chain copies: 3; dsDNA, one strand shown
# Summary of the method: as §1
# SPIC = target: T2, SPIC (Homo sapiens, UniProt Q8N5J4 1-248); conditions: protein: recombinant; tags: N-terminal GST; dsDNA, one strand shown
# T2 sequence: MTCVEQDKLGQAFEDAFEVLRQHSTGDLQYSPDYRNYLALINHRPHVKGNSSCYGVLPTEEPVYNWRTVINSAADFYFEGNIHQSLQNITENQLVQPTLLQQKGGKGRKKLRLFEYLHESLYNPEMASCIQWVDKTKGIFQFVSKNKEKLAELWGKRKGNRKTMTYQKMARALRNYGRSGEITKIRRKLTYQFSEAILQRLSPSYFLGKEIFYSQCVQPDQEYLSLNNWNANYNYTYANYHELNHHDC
# Summary of the method: as §1
# ELF4 = ELF4 (Homo sapiens, UniProt Q99607 1-663); conditions: protein: recombinant; tags: N-terminal GST; dsDNA, one strand shown
# Summary of the method: as §1
# ELK4 = target: T3, ELK4 (Homo sapiens, UniProt P28324-2 1-405); conditions: protein: recombinant; tags: N-terminal GST; dsDNA, one strand shown
# T3 sequence: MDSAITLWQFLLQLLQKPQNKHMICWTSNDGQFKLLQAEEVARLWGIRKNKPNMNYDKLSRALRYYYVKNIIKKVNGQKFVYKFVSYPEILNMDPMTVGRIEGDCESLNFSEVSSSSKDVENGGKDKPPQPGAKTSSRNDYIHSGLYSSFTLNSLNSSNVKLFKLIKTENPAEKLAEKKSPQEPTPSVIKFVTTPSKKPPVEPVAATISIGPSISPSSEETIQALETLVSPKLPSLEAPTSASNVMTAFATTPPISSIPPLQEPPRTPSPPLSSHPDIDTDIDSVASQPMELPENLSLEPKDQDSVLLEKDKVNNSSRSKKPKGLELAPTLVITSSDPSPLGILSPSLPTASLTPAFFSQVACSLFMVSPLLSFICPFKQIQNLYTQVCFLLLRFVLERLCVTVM
# Summary of the method: as §1
# ETV2 = target: T4, ETV2 (Homo sapiens, UniProt O00321 1-342); conditions: protein: recombinant; tags: N-terminal GST; dsDNA, one strand shown
# T4 sequence: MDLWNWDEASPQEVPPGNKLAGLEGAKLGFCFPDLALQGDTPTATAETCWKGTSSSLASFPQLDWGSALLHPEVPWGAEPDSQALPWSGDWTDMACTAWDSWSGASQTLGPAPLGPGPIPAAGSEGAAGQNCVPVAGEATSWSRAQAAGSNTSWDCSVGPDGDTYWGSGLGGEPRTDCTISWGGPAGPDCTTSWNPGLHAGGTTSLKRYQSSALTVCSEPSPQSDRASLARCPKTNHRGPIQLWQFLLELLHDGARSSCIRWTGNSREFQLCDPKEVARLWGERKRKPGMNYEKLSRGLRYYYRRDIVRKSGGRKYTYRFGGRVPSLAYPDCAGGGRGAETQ
# Summary of the method: as §1
# ELF3 = target: T5, ELF3 (Homo sapiens, UniProt P78545 1-371); conditions: protein: recombinant; tags: N-terminal GST; dsDNA, one strand shown
# T5 sequence: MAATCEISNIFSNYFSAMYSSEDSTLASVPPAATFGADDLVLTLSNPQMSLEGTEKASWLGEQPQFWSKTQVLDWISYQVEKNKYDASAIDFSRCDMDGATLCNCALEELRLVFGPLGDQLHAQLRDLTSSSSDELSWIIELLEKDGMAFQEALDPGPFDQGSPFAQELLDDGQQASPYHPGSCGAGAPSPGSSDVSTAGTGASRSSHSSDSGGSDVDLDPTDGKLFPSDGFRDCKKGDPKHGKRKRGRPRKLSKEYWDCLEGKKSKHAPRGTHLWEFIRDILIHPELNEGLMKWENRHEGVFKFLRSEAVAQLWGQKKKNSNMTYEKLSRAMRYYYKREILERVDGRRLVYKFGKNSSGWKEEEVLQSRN
# Summary of the method: as §1
# CRX = CRX (Homo sapiens, UniProt O43186 1-299); conditions: protein: recombinant; tags: N-terminal GST; dsDNA, one strand shown
# Summary of the method: as §1
# ETV1 = ETV1 (Homo sapiens, UniProt P50549 1-477); conditions: protein: recombinant; tags: N-terminal GST; dsDNA, one strand shown
# Summary of the method: as §1
# Chain of CRX (O43186 whole entry): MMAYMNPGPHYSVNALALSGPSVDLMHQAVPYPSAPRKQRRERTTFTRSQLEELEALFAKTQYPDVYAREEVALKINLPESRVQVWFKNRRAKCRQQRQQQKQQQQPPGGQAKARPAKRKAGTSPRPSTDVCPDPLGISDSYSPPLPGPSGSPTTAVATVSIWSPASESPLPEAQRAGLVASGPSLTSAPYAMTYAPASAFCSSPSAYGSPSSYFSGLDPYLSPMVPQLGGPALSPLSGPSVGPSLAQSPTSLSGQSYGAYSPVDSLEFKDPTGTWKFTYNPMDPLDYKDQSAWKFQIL
# Chain of ETV5 (P41161 whole entry): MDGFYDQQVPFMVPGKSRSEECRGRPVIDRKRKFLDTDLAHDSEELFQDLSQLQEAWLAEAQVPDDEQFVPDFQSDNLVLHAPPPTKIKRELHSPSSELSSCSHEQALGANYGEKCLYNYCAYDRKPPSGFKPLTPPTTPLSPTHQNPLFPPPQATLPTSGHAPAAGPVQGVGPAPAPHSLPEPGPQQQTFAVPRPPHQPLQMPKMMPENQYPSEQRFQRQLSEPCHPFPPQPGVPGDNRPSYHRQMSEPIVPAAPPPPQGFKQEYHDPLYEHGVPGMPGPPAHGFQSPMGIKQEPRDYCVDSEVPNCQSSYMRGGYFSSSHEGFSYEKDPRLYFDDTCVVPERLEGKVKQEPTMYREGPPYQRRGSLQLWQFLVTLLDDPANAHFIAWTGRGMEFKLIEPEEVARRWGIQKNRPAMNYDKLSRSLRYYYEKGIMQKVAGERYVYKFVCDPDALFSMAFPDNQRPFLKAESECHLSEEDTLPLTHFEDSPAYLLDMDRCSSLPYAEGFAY
# Chain of HSF1 (Q00613 whole entry): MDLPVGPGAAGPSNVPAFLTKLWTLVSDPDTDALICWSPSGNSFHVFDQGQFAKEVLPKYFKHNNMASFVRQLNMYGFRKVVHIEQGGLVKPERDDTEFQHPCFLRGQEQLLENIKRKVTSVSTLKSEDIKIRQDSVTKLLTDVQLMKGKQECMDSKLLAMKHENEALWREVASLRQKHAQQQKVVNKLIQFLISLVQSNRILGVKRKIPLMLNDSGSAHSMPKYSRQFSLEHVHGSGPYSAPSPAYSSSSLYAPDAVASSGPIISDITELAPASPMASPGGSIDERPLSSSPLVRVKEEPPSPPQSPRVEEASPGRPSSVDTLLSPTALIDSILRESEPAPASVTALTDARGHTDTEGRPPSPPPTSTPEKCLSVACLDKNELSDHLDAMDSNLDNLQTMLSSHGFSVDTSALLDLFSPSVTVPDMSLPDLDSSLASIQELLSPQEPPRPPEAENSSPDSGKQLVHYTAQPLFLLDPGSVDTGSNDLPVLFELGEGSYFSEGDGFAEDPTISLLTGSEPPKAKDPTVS
# Chain of ELF4 (Q99607 whole entry): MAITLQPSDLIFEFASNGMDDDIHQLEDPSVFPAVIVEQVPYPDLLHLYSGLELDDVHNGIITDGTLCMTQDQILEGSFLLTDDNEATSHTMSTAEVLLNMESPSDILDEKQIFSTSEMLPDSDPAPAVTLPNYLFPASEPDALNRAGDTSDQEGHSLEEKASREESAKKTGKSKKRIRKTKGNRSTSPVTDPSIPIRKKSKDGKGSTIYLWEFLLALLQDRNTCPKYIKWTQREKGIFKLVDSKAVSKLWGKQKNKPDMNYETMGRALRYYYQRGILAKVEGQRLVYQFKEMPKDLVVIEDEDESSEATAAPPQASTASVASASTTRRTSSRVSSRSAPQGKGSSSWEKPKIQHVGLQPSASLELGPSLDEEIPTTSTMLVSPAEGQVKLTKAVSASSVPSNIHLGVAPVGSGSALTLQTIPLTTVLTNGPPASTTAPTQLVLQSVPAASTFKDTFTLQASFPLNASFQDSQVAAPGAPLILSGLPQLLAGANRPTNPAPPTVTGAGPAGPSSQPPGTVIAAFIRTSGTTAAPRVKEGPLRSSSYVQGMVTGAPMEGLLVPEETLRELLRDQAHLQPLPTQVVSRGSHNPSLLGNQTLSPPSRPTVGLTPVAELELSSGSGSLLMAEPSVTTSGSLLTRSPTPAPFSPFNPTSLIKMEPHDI
# Chain of ETV1 (P50549 whole entry): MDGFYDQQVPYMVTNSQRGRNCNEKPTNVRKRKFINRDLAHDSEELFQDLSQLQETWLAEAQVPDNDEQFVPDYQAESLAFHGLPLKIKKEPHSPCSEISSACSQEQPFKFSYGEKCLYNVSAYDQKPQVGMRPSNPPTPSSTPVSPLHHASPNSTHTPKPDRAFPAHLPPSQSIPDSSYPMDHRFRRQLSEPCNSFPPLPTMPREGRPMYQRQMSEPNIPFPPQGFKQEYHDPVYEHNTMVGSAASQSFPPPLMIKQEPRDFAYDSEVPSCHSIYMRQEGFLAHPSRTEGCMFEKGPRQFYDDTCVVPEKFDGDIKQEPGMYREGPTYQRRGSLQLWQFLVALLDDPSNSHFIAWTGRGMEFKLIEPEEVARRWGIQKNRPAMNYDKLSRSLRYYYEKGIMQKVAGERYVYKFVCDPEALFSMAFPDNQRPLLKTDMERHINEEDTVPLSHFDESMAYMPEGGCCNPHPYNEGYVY
sequence,measurement,setting,value
TTGACA,binding signal,FEV,"1.34 fold enrichment (6-mer frequency, TF over GST control)"
same,binding signal,ETV5,"1.28 fold enrichment (6-mer frequency, TF over GST control)"
same,binding signal,HSF1,"1.19 fold enrichment (6-mer frequency, TF over GST control)"
same,binding signal,SPIC,"1.21 fold enrichment (6-mer frequency, TF over GST control)"
same,binding signal,ELF4,"1.3 fold enrichment (6-mer frequency, TF over GST control)"
same,binding signal,ELK4,"1.47 fold enrichment (6-mer frequency, TF over GST control)"
same,binding signal,ETV2,"1.36 fold enrichment (6-mer frequency, TF over GST control)"
same,binding signal,ELF3,"1.51 fold enrichment (6-mer frequency, TF over GST control)"
same,binding signal,CRX,"1.22 fold enrichment (6-mer frequency, TF over GST control)"
same,binding signal,ETV1,"1.33 fold enrichment (6-mer frequency, TF over GST control)"
